Compound activity (PubChem)
TRHR ag = activates the human TRH receptor | TRHR cells, calcium flux fluo-8, FDSS agonist mode | AID 493084 | activation, % at 2 µM | P34981 | 0.18% of 360,000 active; in the data active = activation above about 30%; also: 0% is about no effect
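TRHR-expressing cells loaded with fluo-8 calcium dye; 23 nL library compound pin-transferred, kinetic FDSS fluorescence (Ex 480/Em 530) recorded about 180 s for agonist-induced calcium release, before a 10 nM TRH EC20 addition for potentiator mode.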
GLP-1R inv ag = inverse agonists of human GLP-1 receptor | HEK293 GLP-1R CRE-luciferase, luminescence, 24 h; GLP-1R form is constitutively active | 1.6% of 410,000 active | AID 624417 | Potency, µM (titrated, usually from 38.3 µM), for the others: at the top dose activity change, negative = inhibition, hits mostly inhibitors | P43220; also: potency is read from the fitted curve at half-maximal effect; % is scaled to controls: 0 for no effect and ±100 for the full control effect; nearly all actives have a fitted effect of over 55% in size
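Stable HEK293 clone (constitutively active GLP-1R + cAMP-response luciferase); 200 cells/uL plated, 12 h pre-culture, compound 24 hr, 37 deg C/5% CO2; detection reagent 12 min RT; luminescence.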
PTHR1 ag = activates the human parathyroid hormone receptor PTHR1. AID 743266. Potency, µM (series often up to 115 µM), inactives show top-dose activation, actives largely listed as activators. 0.075% of 410,000 active. Q03431. HEK293 GP2 PTHR1 cells, GloSensor cAMP luminescence, 1 h; also: potency is read from the fitted curve at half-maximal effect; nearly all actives have a fitted effect of over 55% in size
Target sequence (Q03431 whole entry, looked up): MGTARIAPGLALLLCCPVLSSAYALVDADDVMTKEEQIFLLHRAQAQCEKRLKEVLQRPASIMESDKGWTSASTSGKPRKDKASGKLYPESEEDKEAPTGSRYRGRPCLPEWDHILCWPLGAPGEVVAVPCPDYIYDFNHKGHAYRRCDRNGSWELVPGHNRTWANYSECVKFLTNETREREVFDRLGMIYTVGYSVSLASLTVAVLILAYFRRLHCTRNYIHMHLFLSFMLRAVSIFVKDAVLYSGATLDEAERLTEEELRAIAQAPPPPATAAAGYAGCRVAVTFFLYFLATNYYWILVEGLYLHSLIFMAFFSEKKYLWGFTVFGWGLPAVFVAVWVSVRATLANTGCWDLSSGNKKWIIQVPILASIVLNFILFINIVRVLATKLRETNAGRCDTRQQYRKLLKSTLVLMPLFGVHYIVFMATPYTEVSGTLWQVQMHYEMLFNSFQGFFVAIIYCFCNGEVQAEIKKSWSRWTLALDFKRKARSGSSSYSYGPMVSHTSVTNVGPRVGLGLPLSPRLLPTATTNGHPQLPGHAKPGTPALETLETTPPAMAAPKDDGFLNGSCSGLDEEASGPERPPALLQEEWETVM
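HEK-293-derived GP2 cells expressing PTHR1 and a GloSensor cAMP reporter, 3,000/well, plated overnight, given luciferin plus IBMX (each 0.5 mM as added) for 1 h at 37 °C, then compound for 1 h at 37 °C. Luminescence was read after 15 min at room temperature.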
HEK293 tox = cytotoxicity counter-screen for GLP-1 receptor inverse agonists; 0.13% of 410,000 active; HEK293 cAMP-luciferase reporter cells, luminescence, 24 h; Potency, µM (titrated, usually from 38.3 µM), for the others: top-dose activity change, negative = inhibition, usual class: inhibitors;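 also: loss of luciferase light is scored as toxicity; potency is read from the fitted curve at half-maximal effect; % is scaled to controls: 0 for no effect and ±100 for the full control effect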
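1536-well qHTS counterscreen of the MLSMR; 200 cells/uL, 12 h pre-incubation, 23 nL cpd, 24 h at 37 deg C 5% CO2, luciferase detection reagent, 12 min RT, luminescence. Inhibition = undesired.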
TRHR enhancer = TRH receptor (human) allosteric enhancement. TRHR cells, fluo-8 calcium fluorescence, EC20 TRH enhancement. 0.66% of 360,000 active. enhancement, % at 2 µM; in the data active = enhancement above about 30%; also: 0% is about no effect
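TRHR-expressing cells loaded with fluo-8 calcium dye were read kinetically (ex 480/em 530) during compound addition, then stimulated with an EC20 of TRH (10 nM final). Enhancement of the Gq-mediated intracellular calcium response was scored.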
GLP-1R agonist = activates the human GLP-1 receptor. P43220. HEK293 GLP-1R CRE-luciferase, luminescence, 4-6 h; cells express a hypersensitive GLP-1R form. Potency, µM (titrated, usually from 45.6 µM), for the others: top-dose activation, usual class: activators. 0.007% of 380,000 active. AID 624172; also: potency is read from the fitted curve at half-maximal effect; % of control where 0% means no effect
* = called active by the depositor; i = inactive; ? = inconclusive; · = no result shown; [ ] = remark or other dose. Compounds with a hit are over-represented: about 2.4% of the library has one in this group of screens. Unless noted, calls follow the shape of the dose curve; as a rule, active = well fitted curve in the direction sought with a large enough effect; inconclusive = small, poorly fitted or top-dose-only effect, or another doubt; inactive = no such curve, though single readings can be large; an effect the other way counts as inactive or inconclusive.

SMILES	TRHR ag	GLP-1R inv ag	PTHR1 ag	HEK293 tox	TRHR enhancer	GLP-1R agonist
Cc1ccc(-c2nc(N3CCOCC3)s[n+]2-c2ccccc2)cc1	0	?	i	13%	31*	-20%
COC(=O)C1=C(c2cccc(OCc3ccccc3)c2)C[C@@H]2CC[C@H]1N2C(=O)NCc1ccccc1C(F)(F)F	1	4µM*	-7%	12%	34*	-4%
Cc1csc(NC(=O)C(Cl)c2ccccc2)n1 (stereo unspecified) (tested in a mixture with another compound)	·	0%	-68%	-2%	·	-3%
Cc1cccc(-c2cc3nc(-c4ccccc4)cc(N4CCC5(CC4)OCCO5)n3n2)c1	1	10µM*	i	113%	5	0%
O=C(c1cc(F)ccc1F)C1CCCN(Cc2cccc(Cl)c2)C1 (stereo unspecified)	0	10µM*	-29%	6%	-6	11%
Brc1cc(Br)c2nc(-c3ccc(N4CCOCC4)cc3)ccc2c1	0	9%	i	225%	4	0%
CCCCC[C@@H]1CCCCC[C@H](O)C[C@@H](O)[C@@H](O)/C=C/C(=O)O1	·	-19%	i	-20%	·	4%
O=c1[nH]c2ccccc2n1C1CCN(Cc2ccc(-c3nc4ccc(F)cc4nc3-c3ccccc3)cc2)CC1	·	4.5µM*	-18%	?	·	-3%
CCOc1c(Cl)cc(CNCCc2c[nH]c3ccccc23)cc1OC	3	?	i	?	9	9%
Cc1cc(Br)ccc1NC(=S)Nc1cccc([N+](=O)[O-])c1	1	?	-54%	?	-2	-12%
CN1C2CCC1CC(OC(=O)c1cccc(O)c1)C2 (stereo unspecified)	·	?	i	-7%	·	-2%
COc1ccc(NC(=O)Nc2ccc3c(c2)C(=O)N([C@H](C)CO)C[C@H](C)[C@@H](CN(C)Cc2ccc(Cl)c(Cl)c2)OCCCC[C@@H](C)O3)cc1	·	3.2µM*	-15%	3%	·	-2%
COc1ccccc1CNCC(=O)Nc1cc(S(=O)(=O)N2CCCCC2)ccc1C	·	?	-17%	3%	·	3%
CC(Cc1ccccc1)N(C)C (stereo unspecified)	·	·	·	·	·	7%
COC(=O)C1=C(c2cccc(OCc3ccccc3)c2)C[C@@H]2CC[C@H]1N2C(=O)NCc1cccc(OC)c1	1	?	-18%	11%	5	-4%
C[C@]12CCC3C(CC[C@H]4C[C@H](O)[C@H](O)C[C@]34C)C1CC[C@@H]2O (stereo partly specified)	·	18%	0%	-20%	·	4%
CN(CC=CCN(C)P(=S)(N1CC1)N1CC1)P(=S)(N1CC1)N1CC1	·	-21%	-18%	-9%	·	0%
Nc1cccc(Nc2nc(OC(C(F)(F)F)C(F)(F)F)nc(OC(C(F)(F)F)C(F)(F)F)n2)c1	2	4.5µM*	-30%[57.5 µM]	?	1	-26%
COC(=O)C1=C(c2ccccc2OCc2ccccc2)C[C@@H]2CC[C@H]1N2C(=O)NCc1ccc(N(C)C)cc1	-1	?	i	4%	-5	-2%
COc1ccccc1N1CCN(Cc2ccc(Br)cc2)CC1	0	10µM*	-37%	2%	-3	7%
Cc1ccc(-c2nc3ccccc3c(=O)n2-c2cccc(O)c2)cc1	1	1.8µM*	i	-3%	0	14%
CN1C2CCC1CC(OC(=O)c1ccc([N+](=O)[O-])cc1)C2 (stereo unspecified)	0	4µM*	i	7%	2	-4%
Cc1ccc(-c2nnc(Nc3ccc(OC(F)(F)Cl)cc3)c3ccccc23)cc1S(=O)(=O)NC(C)(C)CO	1	?	-5%	-29%	0	-4%
C=CCN1C(=O)/C(=C/c2ccc(O)c(OC)c2)S/C1=N/c1nccs1	72*	28%	0%	60%	5	21%
C=C1C(=O)O[C@@H]2C[C@@H](C)[C@@H]3C=CC(=O)[C@@]3(C)[C@@H](OC(C)=O)[C@H]12	0	4.5µM*	-49%	?	-4	-23%
SMILES	TRHR ag	GLP-1R inv ag	PTHR1 ag	HEK293 tox	TRHR enhancer	GLP-1R agonist
Cc1cccc(CN2CCN(CC(=O)N3CCC4(CC3)OCCO4)C2=O)c1	0	-9%	i	-4%	2	-8%
Cn1c(O)c(C=NCCN2CCNCC2)c(=O)[nH]c1=O	0	-7%	i	17%	13	-15%
O=[N+]([O-])c1c(Cl)c(Cl)c(Cl)c(Cl)c1Cl	·	16%	-24%	0%	·	7%
O=c1c2ccccc2nc(-c2cccs2)n1-c1ccccc1	·	2µM*	i	0%	·	12%
CC(C(=O)c1ccccc1)N1C(=O)c2ccccc2C1=O (stereo unspecified)	-1	19%	-10%	0%	0	3%
Fc1ccc(CCNCc2cccc(Cl)c2)cc1	3	?	6%[57.5 µM]	-2%	-5	17%
O=c1[nH]c(=S)n(-c2ccc(Cl)cc2)c(O)c1C=Nc1ccc(N2CCOCC2)cc1	13	9%	-33%	5%	33*	0%
COc1cc(/C=C(/C)[N+](=O)[O-])ccc1OCc1ccccc1Cl	5	7.1µM*	-29%	?	-20	-8%
COC(=O)C1=C(c2ccc(F)cc2OCc2ccccc2)C[C@@H]2CC[C@H]1N2C(=O)NCc1ccc(N(C)C)cc1	0	10µM*	-41%	3%	-8	1%
CC12CCC(=O)C=C1C=CC1C2CCC2(C)C(O)CCC12 (stereo unspecified)	·	92%	-4%	-3%	·	20%
CCNC(=O)C1CCCN(Cc2cc(C(F)(F)F)ccc2Cl)CC1 (stereo unspecified)	·	?	i	2%	·	7%
O=C(CNC(=O)OCc1ccccc1)Nc1ccc(Br)cc1C(=O)c1ccccc1	-2	11µM*	i	-27%	0	-9%
COc1c(C=C2C(=O)NC(=O)NC2=O)c(CCN(C)C(=O)c2ccccc2)cc2c1OCO2	0	-1%	-27%	0%	-6	?
Nc1cc(Cl)c2nonc2c1[N+](=O)[O-]	1	?	-20%	8.9µM*	-3	-31%
COc1ccc2c(c1)C(c1ccc(N(CCCl)CCCl)cc1)=NCC2	·	10µM*	i	-30%	·	17%
COc1ccc(CCNCc2ccc(SC)cc2)cc1	0	-18%	i	4%	7	-3%
CC(C)CCn1c(N)c(C(=O)OCC2CCCO2)c2nc3ccccc3nc21 (stereo unspecified)	0	4µM*	-25%[57.5 µM]	254%	-5	0%
COc1ccc(C#Cc2ccc3c(c2)O[C@H](CN(C)C(C)=O)[C@H](C)CN([C@@H](C)CO)S3(=O)=O)cc1	·	?	-33%	1%	·	-7%
O=C(Nc1cccc(Cl)c1)c1cc(S(=O)(=O)NCCc2ccc(Cl)cc2)ccc1F	1	5.6µM*	i	?	3	-3%
CCOc1ccc(-c2cc(C)[n+](CCO)c(-c3ccc(OCC)cc3)c2)cc1	0	-24%	-22%	-16%	5	-3%
